proKLK7 act = activates the human kallikrein-7 zymogen; purified proKLK7, EDANS-DABCYL substrate fluorescence; 100% is mature enzyme control, 0% vehicle; activation, % at 7 µM; actives 0.9% (n = 370,000);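 active = activation above the mean of all tested compounds plus 3 SD, computed per campaign excluding outliers beyond control limits, cut at about 13% in these data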
ADAM10 inh = inhibitors of human ADAM10 | O14672 | recombinant ADAM10, EDANS/DABCYL FRET peptide cleavage, 3 h | inhibition, % at 7 µM | actives 0.62% (n = 370,000);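 active = inhibition above a per-campaign cutoff equal to the mean of compounds falling between control-based bounds plus 3 SD, cut at about 20% in these data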;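 also: 0% = DMSO wells while the 100% control is not disclosed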
Target sequence (O14672 214-748 limits assumed): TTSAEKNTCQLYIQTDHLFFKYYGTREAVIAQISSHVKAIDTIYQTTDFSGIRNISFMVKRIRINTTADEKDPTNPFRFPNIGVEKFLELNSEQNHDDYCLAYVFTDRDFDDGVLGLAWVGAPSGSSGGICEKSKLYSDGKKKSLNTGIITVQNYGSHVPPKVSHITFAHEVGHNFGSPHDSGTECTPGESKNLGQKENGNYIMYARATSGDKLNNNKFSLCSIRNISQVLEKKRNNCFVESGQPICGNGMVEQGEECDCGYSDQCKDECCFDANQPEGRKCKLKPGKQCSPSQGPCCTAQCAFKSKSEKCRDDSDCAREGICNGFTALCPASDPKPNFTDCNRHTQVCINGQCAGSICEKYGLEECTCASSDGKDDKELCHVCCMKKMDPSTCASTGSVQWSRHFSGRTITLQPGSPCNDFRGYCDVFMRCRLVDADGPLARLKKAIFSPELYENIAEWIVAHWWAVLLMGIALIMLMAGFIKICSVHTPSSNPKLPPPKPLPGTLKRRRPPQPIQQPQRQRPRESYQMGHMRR
ADAM17 inh = inhibitors of human ADAM17 | recombinant ADAM17, EDANS/DABCYL FRET peptide cleavage | P78536 | AID 720648 | actives 0.83% (n = 370,000) | inhibition, % at 6.95 µM;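 active = inhibition above the mean of compounds lying between control limits plus 3 SD, set per campaign, cut at about 8.5% in these data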;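 also: 0% = DMSO-only wells as the low control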
GRIN3A LBD mod = NR3A (human) ligand-binding domain modulation. NR3A LBD differential scanning fluorimetry, Tm shift; 0% = protein alone, 100% = glycine-bound protein. Tm shift relative to glycine control, % at 25 µM. actives 2.5% (n = 340,000). AID 1259313;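 active = melting temperature shift of at least 10% of the positive control shift, at one fixed dose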
FAS-TE inh = blocks the thioesterase domain of human fatty acid synthase; recombinant FAS-TE, OMFH fluorogenic substrate, fluorescence endpoint; inhibition, % at 15 µM; actives 0.67% (n = 360,000);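 active = compounds whose normalised, plate-corrected inhibition of enzyme fluorescence in the single-dose primary screen is 50% or more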;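 also: 0% = DMSO with enzyme and 100% = substrate without enzyme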
proKLK7 act conf = proKLK7 activation, confirmation; shares compounds with proKLK7 act; purified proKLK7, EDANS-DABCYL substrate fluorescence; scaled: vehicle 0, mature enzyme 100; activation, % at 7 µM; actives 68% (n = 3,200); AID 686949;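 active = activation, as change over the incubation, above the mean of all tested compounds plus 3 SD, cut at about 13% in these data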
EDANS-DABCYL int = counter-screen for kallikrein-7 activators: EDANS-DABCYL optical interference; AID 686952; shares compounds with proKLK7 act; EDANS-DABCYL substrate fluorescence interference, no enzyme, 4 h; solvent 0%, active enzyme control 100%; actives 80% (n = 3,200); activation, % at 7 µM;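 active = activation above the all-compound mean plus 3 SD, ignoring values outside control-based bounds, cut at about 4.8% in these data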;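 also: value is the 4 h activation minus the activation read at time zero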
EDANS interf = counter-screen for kallikrein-7 activators: EDANS-DABCYL interference, dose response; shares compounds with proKLK7 act; EDANS-DABCYL peptide fluorescence interference, no enzyme; EC50, µM; actives 20% (n = 250); AID 720493;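 active = compounds that raise the fluorescence signal in this interference counterscreen, with EC50 at or below 10 µM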;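 also: intact quenched peptide substrate alone read at 355 nm excitation and 520 nm emission; signal is fluorescence gain from T0 to T4 after four hours at room temperature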
* marks the source's active call; other numbers are inactive results. Only some compounds are listed: those with a hit (about 4.6% of all), similar ones and a draw of the others.

Results for Cc1ccc(C2=CC(c3ccc(C)cc3)n3ncnc3N2)cc1 (stereo unspecified) ?
proKLK7 act: 32*; ADAM10 inh: -478; ADAM17 inh: -140; GRIN3A LBD mod: 0; FAS-TE inh: 3; proKLK7 act conf: 9; EDANS-DABCYL int: -6

What do the screens show for `O=[N+]([O-])c1ccc(C=NNc2ccc(S(=O)(=O)O)cc2)cc1`?
proKLK7 act: 0; ADAM10 inh: 9; ADAM17 inh: 3; GRIN3A LBD mod: -19; FAS-TE inh: 4

How did CC(C)C(=O)OCCCN1CCC2(CCC(c3ccccc3)CC2)C1=O (stereo unspecified) do in these assays?
proKLK7 act: 0; ADAM10 inh: 1; ADAM17 inh: -1

How did Cc1ccccc1CN1CCCCC(NC(=O)c2ccc(N(C)C)cc2)C1=O (stereo unspecified) do in these assays?
proKLK7 act: 0; ADAM10 inh: 0; ADAM17 inh: -2

How did CC(=O)Nc1ccc2nc(-c3ccncc3)[nH]c2c1 do in these assays?
proKLK7 act: 22*; ADAM10 inh: -466; ADAM17 inh: -137; GRIN3A LBD mod: -9; FAS-TE inh: -7; proKLK7 act conf: 17*; EDANS-DABCYL int: 21*

How did CCOC(=O)C(C(=O)N1CCOCC1)C1CCCCC1 (stereo unspecified) do in these assays?
proKLK7 act: 0; ADAM10 inh: 3; ADAM17 inh: -4; GRIN3A LBD mod: 0; FAS-TE inh: -1

How did O=C(NC1CCCCN(Cc2ccc(OC(F)(F)F)cc2)C1=O)c1cccc(C(F)(F)F)c1 (stereo unspecified) do in these assays?
proKLK7 act: 0; ADAM10 inh: 2; ADAM17 inh: -3

How did CC1=C(C#N)C(c2cccnc2)C2=C(CCCC2=O)N1 (stereo unspecified) do in these assays?
proKLK7 act: 17*; ADAM10 inh: inactive; ADAM17 inh: -387; GRIN3A LBD mod: -1; FAS-TE inh: -5; proKLK7 act conf: 51*; EDANS-DABCYL int: 64*

What do the screens show for `O=C(Nc1ccccc1C(F)(F)F)OC1CCC12CCC(c1ccccc1)CC2` (stereo unspecified)?
proKLK7 act: 0; ADAM10 inh: inactive; ADAM17 inh: 0

Results for C=CCn1c(=O)c(C#N)cc2c(=O)n3ccccc3nc21 ?
proKLK7 act: 39*; ADAM10 inh: inactive; ADAM17 inh: inactive; GRIN3A LBD mod: -3; FAS-TE inh: 15; proKLK7 act conf: 67*; EDANS-DABCYL int: 83*

Results for COc1ccc(NC(=O)COC(=O)c2c(NC(C)=O)sc(C)c2C)cc1 ?
proKLK7 act: 26*; ADAM10 inh: -12; ADAM17 inh: -2; FAS-TE inh: 1; proKLK7 act conf: -1; EDANS-DABCYL int: -1

Results for Cc1ccccc1C(=O)N[C@@H](Cc1cccnc1)C(=O)N1CCC[C@H]1C(=O)NCCc1ccccc1Cl ?
proKLK7 act: 0; ADAM10 inh: -11; ADAM17 inh: -8

How did N/C(=N\OC(=O)/C=C/c1ccccc1)c1ccncc1 do in these assays?
proKLK7 act: 0; ADAM10 inh: 1; ADAM17 inh: 0; GRIN3A LBD mod: -9; FAS-TE inh: -1

Results for CCNC(=O)Nc1ccc2c(c1)c(=O)n(C)n2Cc1ccc(Cl)cc1 ?
proKLK7 act: 28*; ADAM10 inh: inactive; ADAM17 inh: inactive; FAS-TE inh: -4; proKLK7 act conf: 16*; EDANS-DABCYL int: 26*

Results for CC(=O)c1c(C)nc2nonc2c1N ?
proKLK7 act: 16*; ADAM10 inh: -153; ADAM17 inh: -61; GRIN3A LBD mod: 4; FAS-TE inh: -8; proKLK7 act conf: 33*; EDANS-DABCYL int: 38*

How did Cc1c[nH]c2cccc(-c3cccc4ccccc34)c12 do in these assays?
proKLK7 act: 0; ADAM10 inh: -20; ADAM17 inh: -9

What do the screens show for `CC(=O)Nc1ccc(C2Nc3ccccc3C(=O)N2C2CCCCC2)cc1` (stereo unspecified)?
proKLK7 act: 13*; ADAM10 inh: inactive; ADAM17 inh: -300; GRIN3A LBD mod: 1; FAS-TE inh: -2; proKLK7 act conf: 30*; EDANS-DABCYL int: 26*; EDANS interf: inactive

What do the screens show for `Cc1c(O)ccc2cc(S(=O)(=O)c3ccccc3)c(=O)oc12`?
proKLK7 act: 45*; ADAM10 inh: inactive; ADAM17 inh: inactive; GRIN3A LBD mod: 3; FAS-TE inh: -7; proKLK7 act conf: 70*; EDANS-DABCYL int: 73*

How did Cc1ccc(C)c(NC(=O)c2ccc3c(c2)N(Cc2ccc(F)cc2)C(=O)CS3=O)c1 (stereo unspecified) do in these assays?
proKLK7 act: 0; ADAM10 inh: -4; ADAM17 inh: 4; GRIN3A LBD mod: -9; FAS-TE inh: -2

Results for Cc1cc(N2CCC[C@@H]2C)nc2ccccc12 ?
ADAM10 inh: -64; ADAM17 inh: -27

How did CCOC(=O)c1cccc(NC(=O)c2ccc3c(c2)OCO3)c1 do in these assays?
proKLK7 act: 0; ADAM10 inh: -4; ADAM17 inh: -2; GRIN3A LBD mod: 1; FAS-TE inh: 3

How did C=CCOC(=O)C1=C(C)N=C2SCCC(=O)N2C1c1ccc(OC(=O)c2ccco2)cc1 (stereo unspecified) do in these assays?
proKLK7 act: -3; ADAM10 inh: -6; ADAM17 inh: 0; GRIN3A LBD mod: 2; FAS-TE inh: 16

What do the screens show for `CN(C)CCCNC(=O)C[C@H]1C[C@H](C(=O)N2CCCCC2)[C@@]2(CCc3ccccc3)c3[nH]c4cc(-c5ccco5)ccc4c3CCN2C1=O`?
proKLK7 act: 46*; ADAM10 inh: -170; ADAM17 inh: -46; GRIN3A LBD mod: 0; FAS-TE inh: 6; proKLK7 act conf: 41*; EDANS-DABCYL int: 52*

Results for Cc1ccc(S(=O)(=O)NC(C(=O)Oc2ccc3c(C(F)(F)F)cc(=O)oc3c2)c2ccccc2)cc1 (stereo unspecified) ?
proKLK7 act: 48*; ADAM10 inh: inactive; ADAM17 inh: inactive; GRIN3A LBD mod: -1; FAS-TE inh: -13; proKLK7 act conf: 55*; EDANS-DABCYL int: 73*

What do the screens show for `COCC(=O)N(C)c1nnc(-c2cnc(C)cn2)s1`?
proKLK7 act: 17*; ADAM10 inh: -15; ADAM17 inh: -8; GRIN3A LBD mod: 0; FAS-TE inh: -9; proKLK7 act conf: 70*; EDANS-DABCYL int: 81*

Results for COC(=O)Cc1c(C)c2ccc(O)c(CNCc3ccc(OC)c(OC)c3)c2oc1=O ?
proKLK7 act: 63*; ADAM10 inh: inactive; ADAM17 inh: inactive; GRIN3A LBD mod: -4; FAS-TE inh: -3; proKLK7 act conf: 77*; EDANS-DABCYL int: 65*; EDANS interf: >70

Screens as filed in PubChem.
